Source: PubChem
The full list was thinned out, with hits kept by preference.
BLM helicase inh – blocks DNA unwinding by human BLM helicase; recombinant BLM DNA unwinding, fluorescence dequenching; Potency, µM (series often up to 56.1 µM), inactives show at the top dose activity change, negative = inhibition, hits mostly inhibitors; hit rate 0.2% among 350,000;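 further: plate controls were vehicle for no effect and no enzyme for full effect; nearly all actives have a fitted effect of over 35% in size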
Target sequence (P54132 whole entry, looked up): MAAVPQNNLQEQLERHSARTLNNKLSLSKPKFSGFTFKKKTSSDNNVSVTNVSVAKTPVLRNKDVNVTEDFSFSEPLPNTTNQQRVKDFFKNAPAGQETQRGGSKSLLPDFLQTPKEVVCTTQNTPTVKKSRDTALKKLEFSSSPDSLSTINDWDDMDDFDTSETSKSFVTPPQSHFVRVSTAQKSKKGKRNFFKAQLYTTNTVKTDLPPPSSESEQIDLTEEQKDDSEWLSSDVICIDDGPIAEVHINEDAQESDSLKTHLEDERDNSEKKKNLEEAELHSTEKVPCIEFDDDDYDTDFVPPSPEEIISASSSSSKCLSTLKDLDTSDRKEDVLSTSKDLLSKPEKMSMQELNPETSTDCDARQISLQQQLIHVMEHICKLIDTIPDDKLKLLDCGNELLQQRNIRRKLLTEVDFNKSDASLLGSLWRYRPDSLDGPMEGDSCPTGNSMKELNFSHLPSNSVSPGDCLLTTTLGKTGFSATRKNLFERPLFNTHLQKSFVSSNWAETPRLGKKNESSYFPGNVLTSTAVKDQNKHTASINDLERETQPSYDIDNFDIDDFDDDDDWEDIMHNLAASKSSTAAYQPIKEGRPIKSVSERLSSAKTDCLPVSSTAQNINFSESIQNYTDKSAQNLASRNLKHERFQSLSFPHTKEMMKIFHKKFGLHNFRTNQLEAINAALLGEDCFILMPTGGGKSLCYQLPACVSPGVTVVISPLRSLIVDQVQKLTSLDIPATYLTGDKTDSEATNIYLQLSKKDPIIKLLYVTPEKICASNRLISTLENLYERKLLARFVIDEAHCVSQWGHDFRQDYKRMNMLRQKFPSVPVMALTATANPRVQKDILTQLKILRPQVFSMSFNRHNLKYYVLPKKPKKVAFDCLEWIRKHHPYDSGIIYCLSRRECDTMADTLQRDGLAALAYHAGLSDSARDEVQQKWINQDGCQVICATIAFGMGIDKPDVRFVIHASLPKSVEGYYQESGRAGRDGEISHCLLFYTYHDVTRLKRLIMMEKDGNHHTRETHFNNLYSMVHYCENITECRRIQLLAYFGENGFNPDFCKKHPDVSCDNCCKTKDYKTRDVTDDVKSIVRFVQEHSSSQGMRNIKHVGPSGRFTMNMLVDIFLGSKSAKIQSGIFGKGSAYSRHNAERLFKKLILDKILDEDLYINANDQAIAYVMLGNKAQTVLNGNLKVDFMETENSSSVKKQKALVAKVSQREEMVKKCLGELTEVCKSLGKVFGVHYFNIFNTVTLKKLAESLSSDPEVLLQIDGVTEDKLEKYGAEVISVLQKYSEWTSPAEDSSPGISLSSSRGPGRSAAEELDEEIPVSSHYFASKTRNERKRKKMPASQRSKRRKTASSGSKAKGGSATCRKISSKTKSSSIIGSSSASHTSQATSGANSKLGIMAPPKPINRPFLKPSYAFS
TDP1 inh – TDP1 (human) enzyme inhibition; recombinant TDP1, AlphaScreen DNA substrate cleavage; Potency, µM (doses to about 130 µM), without a hit: at the top dose activity change, negative = inhibition, hits mostly inhibitors; AID 485290; hit rate 0.28% among 350,000; further: nearly all actives have a fitted effect of over 40% in size
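Tdp1 1 nM final; 15 min RT w/ cpd; substrate 15 nM, 5 min; beads 10 ug/ml, 10 min; AlphaScreen read. Neg ctrl: no enzyme.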
KDM4E inh – JMJD2E (human) inhibition; hit rate 1.6% among 230,000; JMJD2E catalytic domain, FDH-coupled NADH fluorescence (FDH is formaldehyde dehydrogenase); Potency, µM (doses to about 57.1 µM), inactives show at the highest dose activity change, negative = inhibition, usual class: inhibitors; AID 2147; active means well fitted inhibition curve with a large enough effect, not every such curve was filed as active; inconclusive means small, poorly fitted or top-dose-only effect, or another doubt; inactive means no such curve, though single readings can be large or run the other way;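 further: 0% = wells with enzyme and -100% = buffer wells without enzyme; nearly all actives have a fitted effect of over 50% in size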
RECQ1 inh – blocks DNA unwinding by human RECQ1; P46063; RECQ1 DNA unwinding, red fluorescence kinetic read; Potency, µM (top dose mostly 57.3 µM), for the others: at the top dose activity, negative = inhibition, actives largely listed as inhibitors; hit rate 0.54% among 240,000;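 further: plate controls were vehicle for no effect and no enzyme for full effect; nearly all actives have a fitted effect of over 30% in size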
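50 nM RECQ1T1 preincubated 15 min with compound in Tris pH 8.0 buffer with MgCl2, DTT, Tween-20 and 2.5 ug/ml poly(dI-dC); started with 200 nM TAMRA/BHQ-2 forked duplex and 2 mM ATP. Unwinding read as fluorescence (525/598 nm), two reads 2 h apart.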
L3MBTL1 inh – blocks human L3MBTL1; Q9Y468; AlphaScreen L3MBTL1–H3K9me1 peptide binding; Potency, µM (doses to about 57.1 µM), for the others: at the top dose activity, negative = inhibition, actives largely listed as inhibitors; hit rate 0.66% among 230,000; further: nearly all actives have a fitted effect of over 60% in size
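L3MBTL1 50 nM + b-AHA-H3(1-15)K9me1 75 nM, 30 min RT; compound added, 30 min RT; streptavidin donor/Ni-chelate acceptor beads 10 ug/mL each final, 30 min RT dark; AlphaScreen read.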
APEX1 inh – blocks human APE1 abasic DNA cleavage | Potency, µM (top dose mostly 65.8 µM), for inactives: at the highest dose activity change, negative = inhibition, actives largely listed as inhibitors | P27695 | recombinant APE1, TAMRA/BHQ-2 abasic DNA cleavage fluorescence | hit rate 0.35% among 350,000;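 further: plate controls were vehicle for no effect and reference inhibitor for full effect; nearly all actives have a fitted effect of over 55% in size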
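Compound pre-exposure to 0.75 nM APE1, 15 min at ambient temperature. Reaction initiated with 50 nM TAMRA/BHQ-2 THF substrate, read immediately in kinetic mode, 525 nm excitation, 598 nm emission.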
* = called active by the depositor; i = inactive; ? = inconclusive; · = no result given; [ ] = another dose, or the depositor's remark. Unless noted, the call rests on the fitted dose curve; in most records, active means well fitted curve in the direction sought with a large enough effect; inconclusive means small, poorly fitted or top-dose-only effect, or another doubt; inactive means no such curve, though single readings can be large; an effect the other way counts as inactive or inconclusive. Unless noted, on the % scale 0 is the no-effect control and ±100 the full control effect; potency means the concentration at half of the fitted maximal effect.

SMILES | BLM helicase inh | TDP1 inh | KDM4E inh | RECQ1 inh | L3MBTL1 inh | APEX1 inh
CCOc1ccc(NC(=O)CSc2nc(NS(=O)(=O)c3ccc(C)cc3)cc(=O)[nH]2)cc1 | -10% | 11% | · | · | · | 13%
Cc1ccccc1OC(=O)n1c(=S)oc2cc(Cl)ccc21 | 4% | 7% | 28µM* | i | · | 1%
COc1ccc(C(=O)OCc2cc(=O)n3nc(C4CC4)sc3n2)cc1OC | 5% | 7% | · | · | · | ·
C=CCN1C(=O)/C(=C/C=C2/N(CC)c3ccc(S(=O)(=O)N(C)C)cc3N2CC)SC1=S | 10µM* | 7% | 3% | 4µM* | -12% | ?
O=C(CN1CCCc2ccccc21)N/N=C/c1ccc(O)cc1O | 0% | 6% | 25µM* | i | -15% | -3%
Cc1cccc(NC(=O)Cn2c(=O)n(Cc3ccc4c(c3)OCO4)c(=O)c3ccccc32)c1 | -3% | -4% | · | · | · | ·
Cc1cc(NS(=O)(=O)c2ccc(NC(=O)c3cc4c(=O)n5ccccc5nc4s3)cc2)nc(C)n1 | -11% | 40µM* | ? | -29% | -23% | ?
CCN(CC)Cc1cc(C(=O)O)c(C)o1 | -7% | -3% | 13% | 16% | 0% | 7%
O=C(NC1CC1)c1cc(-c2cccs2)on1 | · | · | · | · | · | 9%
COc1cc2c(cc1OC)C1O[C@](c3ccsc3)(C2)Oc2c1c(=O)oc1ccc(F)cc21 | -5%[12.4 µM] | · | · | · | · | -21%[12.4 µM]
N#Cc1nc(Nc2cc(F)cc(F)c2)nc(NC2CCCC2)n1 | · | -1% | · | · | · | ·
Cc1c(NC(=O)COC(=O)c2ccc(O)cc2)c(=O)n(-c2ccccc2)n1C | · | 1% | · | · | 34% | -4%
O=C(CCc1ccccc1)NCC(=O)N/N=C/c1ccc2c(c1)OCO2 | 0% | 3% | -10% | 5% | -4% | -2%
CC(C)CCCCCCNC(=S)Nc1ccc(S(=O)(=O)N2CCOCC2)cc1 | -4% | 6% | -5% | 40µM* | -3% | ?
CCC(=O)Oc1ccc(C/C(=N\O)c2ccc(O)cc2O)o1 | -8% | -14% | 24% | -23% | 32µM* | ?
COc1cccc(/C=N/NC(=O)c2cc3c(OC)cccc3[nH]2)c1O | -8% | 0% | 25µM* | i | 3% | -1%
CC(C)(Oc1ccc(-c2ccco2)cc1)C(=O)O | 3% | -8% | ? | -11% | · | -3%
CCOC(=O)c1ccc(OCCOc2cccc(C)c2)cc1 | -11% | 50µM* | · | · | 70% | 29%
CCOc1cc(C2NC(=O)NC(C)=C2C(=O)OCc2ccccc2)ccc1O (stereo not given) | -22% | 3% | 5% | -7% | 2% | -2%
CCSc1n[nH]c(=S)s1 | -6% | 10% | 25µM* | -1% | · | -4%
CCOC(=O)c1c(C)oc2c1c(C=NCc1ccccn1)c(O)c1ccccc12 | -10% | 13% | 4µM* | -6% | ? | 2%
Cc1cccc(NC(=O)Cn2c(=O)n(CC3CCC(C(=O)NCCc4ccccc4)CC3)c(=O)c3ccccc32)c1 (stereo not given) | 0% | 0%[12.3 µM] | · | · | · | ·
CCN(CC)c1cc2c(cc1F)c(=O)c(S(=O)(=O)c1ccccc1)cn2Cc1ccccc1 | -6% | 5% | · | · | · | ·
COc1ccc(C)cc1Nc1nc2cc(Cl)c(Cl)cc2nc1-n1nc(C)cc1C | -2% | -4%[12.3 µM] | · | · | · | ·
COC(=O)CCC(=O)CN | -11% | 4% | 28µM* | -13% | 0% | 6%
SMILES | BLM helicase inh | TDP1 inh | KDM4E inh | RECQ1 inh | L3MBTL1 inh | APEX1 inh
Oc1c(Br)cc(/C=N/n2c(-c3ccccc3)n[nH]c2=S)cc1Br | -1% | 25µM* | · | · | 2% | -22%
CCN(CC)S(=O)(=O)c1ccc2c(c1)c(=O)c(C(=O)N1CCN(c3cccc(C)c3)C(C)C1)cn2C (stereo not given) | -1% | -5% | · | · | · | ·
O=S(=O)(/N=S1/CC=CCN1S(=O)(=O)c1ccccc1)c1ccccc1 (stereo not given) | -1% | 12% | 28µM* | -11% | -11% | -11%
CCOc1ccc(NC(=O)CC2CC(C)(C)OC2=O)cc1 (stereo not given) | -1% | 0% | 5% | -5% | 7% | 5%
Cc1ccc(-c2cc(C(=O)NCc3ccco3)c3ccccc3n2)o1 | -22% | · | ? | ? | ? | 32µM*
CC(C)Cc1nc2ccc(N)cc2[nH]1 | -5% | 9% | 35µM* | 5% | -11% | -3%
CC(C)C(=O)NC(c1cccs1)c1cc([N+](=O)[O-])c2cccnc2c1O (stereo not given) | ? | 3% | -6% | -2% | 10µM* | 26%
CCCC/C(O)=N\S(=O)(=O)c1ccc(N=NN(C)C)cc1 | -12% | -2% | 8.9µM* | i | 1% | 14%
S=c1nc(-c2cc(Cl)ccc2Cl)[nH][nH]1 | 4% | 8% | -18% | -13% | 16% | 14%
CCOC(=O)c1ccc(CN(Cc2ccc(F)cc2)S(=O)(=O)c2cc(C(=O)Nc3cccc(C(F)(F)F)c3)ccc2F)cc1 | -8% | 5% | · | · | · | ·
Cc1cccc(NC(=O)CN2C(=O)N/C(=C/c3cc(C)n(C)c3C)C2=O)c1 | -6% | 5% | 32µM* | -2% | -37% | 8%
N#CC1=C(S)N(c2ccccc2)C(c2ccc(-c3ccc(Cl)c(Cl)c3)o2)NC1=O (stereo not given) | 6% | 9% | 25µM* | -3% | · | -2%
Cc1ccc(C2CC(=O)n3nc(-c4ccc(Cl)cc4)nc3S2)cc1 (stereo not given) | -5% | 1% | · | · | · | ·
CCOC(=O)NC(=O)C(/C=N/c1sccc1C(=O)OC)=C(\C)O | -1% | 3% | ? | 14µM* | 7% | 3%
Nc1ccc(O)c2c1C(=O)c1ccccc1C2=O | 14µM* | · | -1% | 1% | ? | 10%
COCCSc1nnc(NC(=O)C2CC(=O)N(C3CCCC3)C2)s1 (stereo not given) | -1% | -2% | · | · | · | 14%[12.4 µM]
COc1c(C(O)CC(C)C)ccc2c1C(=O)OCc1cc(C)cc(O)c1O2 (stereo not given) | -10% | -5% | 4% | -18% | -20% | -5%
O=C(CN1C(=O)c2ccccc2S1(=O)=O)c1ccc(F)c(F)c1 | -2% | 1% | · | · | · | 8%
O=C(CSc1ccc2nnc(-c3ccccn3)n2n1)Nc1ccc(F)cc1 | -8% | 1% | · | · | · | -3%
Cc1ccc(NC(=S)Nc2cccc3cnccc23)cc1 | -10% | 5% | ? | 0% | · | -3%
COc1ccc(Oc2ncc3nc(-c4ccc(OC)cc4)c(=O)n(C4CC4)c3n2)cc1 | -3% | · | · | -2% | · | -1%
O=C1CCCC2=C1C1O[C@](CCCCN3C(=O)c4ccccc4C3=O)(Cc3ccccc31)O2 | -7%[12.4 µM] | · | · | · | · | -7%[12.4 µM]
N#Cc1ccc(/C=N/NC(=S)Nc2ccc(S(=O)(=O)N3CCOCC3)cc2)cc1 | -8% | · | -2% | 21% | · | -9%
